In PubChem BioAssay:
For some of these results: Results with a measured potency or affinity are listed apart. Activity calls are given as the source filed them.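 Rule for the calls, unless noted: active = earlier screen potentiator hit that boosts the TRPC4 ion channel at some dose, with a dose response; inactive = no potentiation, no dose response, or not a prior hit.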

Tests used:
[1] = tested on: TRPC4 beta (transient receptor potential cation channel C4), mouse; assay: TRPC4 cation channel opening, retest – cell-based, Fluo4 calcium, HEK293 TRPC4beta/mu-opioid, duplicates, 10 µM, confirmation (AID 2426;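 active = fluorescence ratio normalized to control raised more than 50% in primary screen plus both repeat runs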); details: Fluo4 calcium fluorescence, at 10 µM; active compounds read high
[2] = tested on: transient receptor potential cation channel C4 beta (TRPC4), mouse; assay: TRPC4 cation channel opening, second retest – cell-based, second round, Fluo4, HEK293 TRPC4beta/mu-opioid, 1 µM, confirmation (AID 2461;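 active = primary screen active and over 50% activation in each of two duplicate runs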); details: Fluo4 calcium fluorescence, at 1 µM; active compounds read high
[3] = tested on: TRPC4 (transient receptor potential cation channel C4 beta), mouse; assay: potentiation of DAMGO EC20 TRPC4 response – cell-based, second round, Fluo-4, HEK293 TRPC4beta/mu-opioid, 1 µM, confirmation (AID 2554;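 active = primary screen hit whose fluorescence ratio, in both repeats, exceeds the weak agonist control mean by 3 SD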); details: DAMGO EC20, Fluo-4 calcium flux, at 1 µM; active compounds read high
[4] = tested on: TRPC4 beta (transient receptor potential cation channel C4), mouse; assay: potentiation of DAMGO EC20 TRPC4 response – cell-based, Fluo-4, HEK293 TRPC4beta/mu-opioid, confirmation (AID 2555;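 active = primary screen hit whose calcium fluorescence ratio, in both repeats, exceeds the weak agonist control mean by 3 SD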); details: DAMGO EC20, Fluo-4 calcium flux, at 10 µM; active compounds read high
[5] = target: Short transient receptor potential channel 4 (Mus musculus) (UniProt Q9QUQ5); assay: blockers of DAMGO-evoked TRPC4 calcium flux – cell-based, Fluo4, HEK293 TRPC4beta/mu-opioid, confirmation (AID 2636;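 active = calcium signal cut by more than 3 SD below the full-agonist control yet still positive, in both repeats and the earlier primary screen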); details: at 10 µM; active compounds read high
[6] = target: Short transient receptor potential channel 4 (Mus musculus) (UniProt Q9QUQ5); assay: blockers of DAMGO-evoked TRPC4 calcium flux – cell-based, second round, Fluo4, HEK293 TRPC4beta/mu-opioid, 1 µM, confirmation (AID 2637;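 active = calcium signal ratio cut to more than 3 SD under the fully stimulated control mean yet still positive, in both repeats and the primary screen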;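 for inhibition: percent of integrated ratio relative to wells lacking test compound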); details: at 1 µM; active compounds read high
[7] = target: Short transient receptor potential channel 4 (Mus musculus) (UniProt Q9QUQ5); assay: calcium entry via TRPC4 opening agents – cell-based, HEK293 TRPC4/mu-opioid, Fluo-4 calcium, dose response (AID 434937;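 active = primary screen activator hit with a dose response curve and TRPC4 channel activation at any tested dose; inactive = no activation, no dose response, or not a primary hit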)
[8] = target: Short transient receptor potential channel 4 (Mus musculus) (UniProt Q9QUQ5); assay: potentiation of DAMGO-evoked TRPC4 calcium signal – cell-based, HEK293 TRPC4/mu-opioid, Fluo-4 calcium, EC20 DAMGO, dose response (AID 434941);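 note: calcium entry triggered by an EC20 dose of DAMGO at the co-expressed mu-opioid receptor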
[9] = target: Short transient receptor potential channel 4 (Mus musculus) (UniProt Q9QUQ5); assay: block of DAMGO-driven TRPC4 calcium entry – cell-based, HEK293 TRPC4/mu-opioid, Fluo-4 calcium, dose response (AID 434942;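 active = primary screen inhibitor hit that blocks the TRPC4 channel at some tested dose, yielding a dose curve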)
[10] = target: Short transient receptor potential channel 6 (Mus musculus) (UniProt Q61143); assay: TRPC6 blockade by TRPC4 inhibitor hits – cell-based, HEK293, membrane potential dye, duplicate, selectivity assay for TRPC4 inhibitor project, confirmation (AID 434948;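 active = active in primary screen and both duplicates, each dropping signal beyond three positive-control SD with fluorescence still positive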); details: HEK293 TRPC6, membrane potential dye fluorescence, at 10 µM, stimulated with maximal-effect acetylcholine; active compounds read high
[11] = target: Short transient receptor potential channel 6 (Mus musculus) (UniProt Q61143); assay: TRPC6 opening by TRPC4 activator hits – cell-based, HEK293, membrane potential dye, duplicate, selectivity assay for TRPC4 activator project, confirmation (AID 434950;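 active = membrane potential signal rise above negative control mean plus 3 SD in both duplicates, also active in the earlier TRPC4 screen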); details: HEK293 TRPC6, membrane potential fluorescence, at 10 µM; activation: active compounds read high; outcome: activation
[12] = target: Short transient receptor potential channel 6 (Mus musculus) (UniProt Q61143); assay: positive modulators of mouse TRPC6 channel – HEK293 cells, membrane potential dye, duplicate, selectivity assay for TRPC4 potentiator project, confirmation (AID 434952;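 active = compound raising the membrane signal above positive-control mean plus 3 SD in both repeats, and a primary screen hit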); details: HEK293 TRPC6, membrane potential dye fluorescence, at 10 µM, maximal acetylcholine added after compound; active compounds read high
[13] = target: Short transient receptor potential channel 4 (Mus musculus) (UniProt Q9QUQ5); assay: calcium flux activators in TRPC4/5HT1a cells, counter-screen for TRPC4 activator project, cell-based, second counter screen, HEK293 TRPC4/5HT1a, Fluo-4 (AID 434977;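 active = calcium signal rise above buffer-control mean plus 5 SD in both duplicates, and also a hit in the primary screen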); details: Fluo-4 calcium flux, at 10 µM; active compounds read high
[14] = serotonin-gated TRPC4 signal block – cell-based, second counter screen, HEK293 TRPC4/5HT1a, Fluo-4, counter-screen for TRPC4 inhibitor project, confirmation (AID 434978;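 active = primary screen active whose calcium signal fell more than 3 SD beyond the full-serotonin control mean in both duplicate plates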;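 for outcome: serotonin given first at submaximal then at maximal dose after compound preincubation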); details: Fluo-4 calcium flux, at 10 µM, serotonin added to trigger calcium flux; active compounds read high
[15] = tested on: TRPC4 (mouse), co-expressed with 5HT1a in HEK293; assay: enhancement of serotonin-evoked TRPC4 response – cell-based, second counter screen, HEK293 TRPC4/5HT1a, Fluo-4, counter-screen for TRPC4 potentiator project, confirmation (AID 434979;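 active = signal rise over 3 SD above mean of control wells given weak agonist, in both repeats and first screen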); details: Fluo-4 calcium flux, at 10 µM, serotonin added at its EC20 dose; active compounds read high
[16] = nonspecific calcium rise without TRPC4 – cell-based, HEK293 mu-opioid receptor line, counter-screen for TRPC4 activator project, confirmation (AID 449723;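 active = hit in primary screen, with calcium signal over 5 SD above buffer well mean in both duplicates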;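 note: counter screen cells carry the mu-opioid receptor alone and lack TRPC4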); details: HEK293 mu-opioid cells, Fluo-4 calcium fluorescence, at 10 µM; active compounds read high
[17] = nonspecific potentiation of DAMGO calcium response – cell-based, HEK293 mu-opioid receptor line, counter-screen for TRPC4 allosteric potentiator project, confirmation (AID 449724;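 active = calcium signal rise more than 3 SD above the low-dose agonist control mean, in both duplicate plates and the primary screen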); details: HEK293 mu-opioid receptor cells, Fluo-4 calcium flux, at 10 µM, compound added before EC20 DAMGO stimulus; active compounds read high

Sequence of Short transient receptor potential channel 6 (Mus musculus) (Q61143 whole entry, looked up): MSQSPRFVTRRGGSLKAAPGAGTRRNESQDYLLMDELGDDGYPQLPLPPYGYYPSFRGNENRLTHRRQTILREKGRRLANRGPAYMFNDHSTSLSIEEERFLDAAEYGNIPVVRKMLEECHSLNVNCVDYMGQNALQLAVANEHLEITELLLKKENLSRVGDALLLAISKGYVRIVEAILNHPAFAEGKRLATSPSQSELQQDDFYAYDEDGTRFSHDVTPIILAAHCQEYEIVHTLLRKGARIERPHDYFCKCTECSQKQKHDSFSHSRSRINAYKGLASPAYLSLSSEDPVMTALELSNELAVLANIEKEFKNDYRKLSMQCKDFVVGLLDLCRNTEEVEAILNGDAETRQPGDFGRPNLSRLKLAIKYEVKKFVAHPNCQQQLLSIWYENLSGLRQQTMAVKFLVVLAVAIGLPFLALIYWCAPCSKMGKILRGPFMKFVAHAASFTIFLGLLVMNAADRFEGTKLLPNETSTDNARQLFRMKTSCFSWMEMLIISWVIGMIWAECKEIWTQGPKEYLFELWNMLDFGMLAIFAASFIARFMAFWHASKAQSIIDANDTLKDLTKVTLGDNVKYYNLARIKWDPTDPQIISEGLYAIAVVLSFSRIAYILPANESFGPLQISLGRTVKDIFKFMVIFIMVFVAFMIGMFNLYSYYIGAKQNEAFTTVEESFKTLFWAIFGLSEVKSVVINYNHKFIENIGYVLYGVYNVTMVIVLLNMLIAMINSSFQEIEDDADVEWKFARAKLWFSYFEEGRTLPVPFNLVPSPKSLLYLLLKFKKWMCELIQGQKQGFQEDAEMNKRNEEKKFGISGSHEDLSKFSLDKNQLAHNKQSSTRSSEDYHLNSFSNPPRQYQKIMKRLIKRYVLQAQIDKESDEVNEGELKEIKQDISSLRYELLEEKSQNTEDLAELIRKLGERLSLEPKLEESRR
Sequence of Short transient receptor potential channel 4 (Mus musculus) (Q9QUQ5 whole entry, looked up): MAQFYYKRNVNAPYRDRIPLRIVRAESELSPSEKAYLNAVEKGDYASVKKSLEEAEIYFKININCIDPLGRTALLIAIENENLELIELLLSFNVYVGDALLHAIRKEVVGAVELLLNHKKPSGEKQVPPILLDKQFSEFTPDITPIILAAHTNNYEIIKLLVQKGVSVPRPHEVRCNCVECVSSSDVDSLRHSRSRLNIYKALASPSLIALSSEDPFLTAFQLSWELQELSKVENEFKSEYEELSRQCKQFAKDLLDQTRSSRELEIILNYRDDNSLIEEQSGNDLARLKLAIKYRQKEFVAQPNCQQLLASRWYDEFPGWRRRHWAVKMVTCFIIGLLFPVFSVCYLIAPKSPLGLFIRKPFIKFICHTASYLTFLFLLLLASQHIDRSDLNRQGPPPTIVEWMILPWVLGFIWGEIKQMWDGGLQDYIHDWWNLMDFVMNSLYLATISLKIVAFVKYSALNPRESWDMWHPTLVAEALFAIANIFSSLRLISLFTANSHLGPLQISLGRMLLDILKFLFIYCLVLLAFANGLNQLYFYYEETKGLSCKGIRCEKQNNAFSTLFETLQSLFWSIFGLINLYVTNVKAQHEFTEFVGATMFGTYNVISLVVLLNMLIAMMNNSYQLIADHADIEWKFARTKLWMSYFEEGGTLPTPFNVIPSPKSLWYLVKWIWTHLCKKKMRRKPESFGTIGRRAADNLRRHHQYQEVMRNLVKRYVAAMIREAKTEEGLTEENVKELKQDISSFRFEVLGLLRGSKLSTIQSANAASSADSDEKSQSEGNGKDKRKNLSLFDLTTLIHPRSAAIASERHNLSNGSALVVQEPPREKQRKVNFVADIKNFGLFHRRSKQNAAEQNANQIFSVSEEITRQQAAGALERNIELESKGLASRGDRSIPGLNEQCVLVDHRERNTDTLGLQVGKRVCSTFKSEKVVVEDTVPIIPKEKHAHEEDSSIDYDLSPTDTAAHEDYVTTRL

COc1ccccc1N(C(=O)c1snc(C(N)=O)c1N)C(C(=O)NCc1ccccc1)c1ccc(O)cc1 (stereo unspecified)
active: inhibition [5] 91% | inhibition [6] 51% | inhibition [14] 26.4%
inactive: outcome [1] | outcome [2] | outcome [3] | outcome [4] | outcome [7] | outcome [8] | outcome [9] | outcome [10] | outcome [11] | outcome [12] | outcome [13] | outcome [15] | outcome [16] | outcome [17]

Cc1c(C(=O)NCCc2ccccc2)oc2ccccc12
inactive: outcome [1] | outcome [2] | outcome [3] | outcome [5] | outcome [6] | outcome [7] | outcome [8] | outcome [9] | outcome [10] | outcome [11] | outcome [12] | outcome [13] | outcome [14] | outcome [16] | outcome [17]
active: potentiation [4] 61% | potentiation [15] 45.7%

CCOC(=O)CCSc1nc(C)cc(C(F)(F)F)c1C#N
inactive: outcome [1] | outcome [2] | outcome [3] | outcome [4] | outcome [5] | outcome [6] | outcome [7] | outcome [8] | outcome [9] | outcome [10] | outcome [11] | outcome [12] | outcome [13] | outcome [14] | outcome [15] | outcome [16] | outcome [17]

O=C(c1ccncc1)N1c2ccccc2Sc2ccccc21
inactive: outcome [1] | outcome [2] | outcome [3] | outcome [4] | outcome [5] | outcome [6] | outcome [7] | outcome [8] | outcome [9] | outcome [10] | outcome [11] | outcome [12] | outcome [13] | outcome [14] | outcome [15] | outcome [16] | outcome [17]

Clc1ccc2[nH]c3c(c2c1)CNCC3
inactive: outcome [1] | outcome [2] | outcome [5] | outcome [6] | outcome [7] | outcome [8] | outcome [9] | outcome [10] | outcome [11] | outcome [12] | outcome [13] | outcome [14] | outcome [15] | outcome [16] | outcome [17]
active: potentiation [3] 10% | potentiation [4] 12%

CCN1CCCC1CNCc1ccc(Cl)cc1Cl (stereo unspecified)
inactive: outcome [1] | outcome [2] | outcome [5] | outcome [6] | outcome [7] | outcome [8] | outcome [9] | outcome [10] | outcome [11] | outcome [12] | outcome [13] | outcome [14] | outcome [16] | outcome [17]
active: potentiation [3] 11% | potentiation [4] 8% | potentiation [15] 12.9%

c1ccc2c3c([nH]c2c1)CCNC3
inactive: outcome [1] | outcome [2] | outcome [3] | outcome [4] | outcome [5] | outcome [6] | outcome [7] | outcome [8] | outcome [9] | outcome [10] | outcome [11] | outcome [12] | outcome [13] | outcome [14] | outcome [15] | outcome [16] | outcome [17]

CN(C)CCCOC(=O)c1ccc(Cl)cc1Cl
inactive: outcome [1] | outcome [2] | outcome [5] | outcome [6] | outcome [7] | outcome [8] | outcome [9] | outcome [10] | outcome [11] | outcome [12] | outcome [13] | outcome [14] | outcome [16] | outcome [17]
active: potentiation [3] 16% | potentiation [4] 8% | potentiation [15] 18.3%
